Screens (PubChem)
Neddyl block: inhibitors of cullin neddylation, primary screen, biochemical, TR-FRET, uHTS, NAE and Ubc12 | AID 651699, 2012 | NEDD8-conjugating enzyme Ubc12 (Homo sapiens) + NEDD8-activating enzyme E1 regulatory … | calls only at 25 µM | actives 0.58% (n = 360,000); in the data active = inhibition above about 36%
MBD2 inh: inhibitors of MBD2 binding to methylated DNA, primary screen, biochemical, TR-FRET, DNA-binding domain, human. actives 0.31% (n = 370,000). MBD2 binding to methylated oligonucleotide. AID 686964, 2013. Methyl-CpG-binding domain protein 2 (Homo sapiens), Q9UBB5. inhibition, % at 4.4 µM; in the data active = inhibition above about 13%
Target sequence (Q9UBB5 whole entry, looked up, the tested form may be a part): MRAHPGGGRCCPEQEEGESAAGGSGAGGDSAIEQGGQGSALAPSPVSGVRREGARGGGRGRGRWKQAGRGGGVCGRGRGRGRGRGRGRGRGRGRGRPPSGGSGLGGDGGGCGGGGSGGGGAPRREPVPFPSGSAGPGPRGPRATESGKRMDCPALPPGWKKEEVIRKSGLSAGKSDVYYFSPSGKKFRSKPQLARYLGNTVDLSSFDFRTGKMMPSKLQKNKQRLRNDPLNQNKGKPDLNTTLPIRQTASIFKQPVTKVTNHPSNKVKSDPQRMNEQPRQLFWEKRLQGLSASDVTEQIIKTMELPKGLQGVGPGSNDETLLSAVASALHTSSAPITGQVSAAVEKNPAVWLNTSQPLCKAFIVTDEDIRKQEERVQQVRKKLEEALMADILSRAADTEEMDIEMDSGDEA
UHRF1 binding: UHRF1 methylated DNA binding inhibitors, primary screen, counter-screen for MBD2 inhibitor project, biochemical, TR-FRET, human UHRF1, single concentration | E3 ubiquitin-protein ligase UHRF1 (Homo sapiens), Q96T88 | UHRF1 binding to methylated oligo | inhibition, % at 4.4 µM | actives 0.75% (n = 370,000) | AID 687016, 2013;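 also: UHRF1 SRA domain binding a hemimethylated CpG hairpin DNA probe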
UBC13 inh: UBC13 polyubiquitin chain formation inhibitors, primary screen, biochemical, TR-FRET, uHTS. Ubiquitin-conjugating enzyme E2 N (Homo sapiens), P61088. actives 0.47% (n = 330,000). inhibition, % at 20 µM; in the data active = inhibition above about 45%, passing the limit was not always enough
Target sequence (P61088 whole entry, looked up): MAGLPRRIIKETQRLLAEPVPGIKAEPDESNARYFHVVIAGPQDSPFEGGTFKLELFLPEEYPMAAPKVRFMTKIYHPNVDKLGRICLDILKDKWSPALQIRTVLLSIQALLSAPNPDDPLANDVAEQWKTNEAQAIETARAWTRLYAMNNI
UHRF1 DNA bind: UHRF1 methylated DNA binding inhibitors, counter-screen for MBD2 inhibitor project, biochemical, TR-FRET, human UHRF1; inhibition, % at 4.4 µM; actives 25% (n = 1,000); shares compounds with MBD2 inh; UHRF1 binding to methylated oligonucleotide;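 also: UHRF1 SRA domain binding a labeled hemimethylated CpG hairpin DNA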
MBD2 DBD conf: inhibitors of MBD2 binding to methylated DNA, confirmation, biochemical, TR-FRET, DNA-binding domain, human. shares compounds with MBD2 inh. inhibition, % at 4.4 µM. TR-FRET MBD2-DBD binding to methylated oligonucleotide. actives 26% (n = 1,000); in the data active = inhibition above about 14%
A number is an active result; 0 = inactive; - = not tested or not shown. Rows were chosen to be rich in hits. Some 1.8% of all compounds tested hit in one or more screens of this group. Rule as the data show it, unless noted: active = inhibition above about 21%; inactive = the rest.

SMILES	Neddyl block	MBD2 inh	UHRF1 binding	UBC13 inh	UHRF1 DNA bind	MBD2 DBD conf
O=S(=O)(NCC1CCCO1)c1ccc2oc3ccc(S(=O)(=O)NCC4CCCO4)cc3c2c1 (centres undefined)	0	18.5	0	0	0	0
COCCCNC(=O)CCc1c(C)c2cc3c(C)coc3cc2oc1=O	-	13.2	0	0	0	0
COC(=O)c1cccc(Nc2nc(-c3cccnc3)nc3ccccc23)c1	0	0	0	0	-	-
Cc1cnc(NC(=O)Cc2ccc(S(=O)(=O)N3CCOCC3)s2)s1	0	0	0	0	-	-
CC1Sc2ccccc2N(Cc2ccc(OC(F)(F)F)cc2)C1=O (centres undefined)	0	25.7	0	-	0	0
CC(Sc1nnc(C2CC2)n1C1CC1)C(=O)N(C)Cc1cccc(F)c1 (centres undefined)	0	0	0	0	-	-
CCCNC(=O)c1oc2ccc3c(c2c1C)C(=O)CC(C)(C)O3	-	0	0	0	-	-
Cc1nc2ccc(NC(=O)N3CCCCC3)cc2s1	0	0	0	0	-	-
COCCNCC(=O)NC12CC3CC(CC(C3)C1)C2	0	0	0	0	-	-
O=C(Cc1nnc(NC(=O)c2ccccc2)s1)N/N=C/c1ccco1	0	19.0	27.3	0	0	0
CS(=O)(=O)N1CCC(C(=O)Nc2ccc(C(N)=O)cc2)CC1	0	40.1	0	0	0	0
CCCSC1=N/C(=C\C=C\c2ccco2)C(=O)S1	0	57.2	95.4	0	26.9	0
NC(=O)C1=C[C@@H](c2csc3ccccc23)C[C@@H](OCCCCO)O1	0	14.8	0	0	0	0
Cc1c(C(=O)NCCC#N)sc(=O)n1Cc1ccc(F)cc1	0	0	0	-	-	-
O=C(CSc1ccccc1)N/N=C/c1ccccc1O	0	0	0	0	-	-
CCOC(=O)CSc1n[nH]c(-c2cccnc2)n1	0	0	0	0	-	-
C=CCn1c(=O)c2c(nc3n2CCCN3Cc2ccccc2)n(C)c1=O	0	15.2	25.0	0	0	0
Cc1ccc(-n2nc(C)cc2NC(=O)c2ccc(C)s2)cc1	0	34.1	0	0	0	0
C[C@H]1CN([C@@H](C)CO)C(=O)CCCn2nncc2CO[C@H]1CN(C)S(=O)(=O)c1ccc(-n2cccn2)cc1	0	16.3	0	-	0	0
CC(C)CCc1noc(CN2CCC(C(=O)N3CCOCC3)CC2)n1	0	0	0	0	-	-
COc1ccc(NC(=O)C[C@@H]2C(=O)N(c3ccc(OC)cc3)CC2(C)C)cc1	0	40.0	0	-	0	0
Nc1nncn1C(=O)c1c(Cl)cccc1Cl	0	0	0	0	-	-
Cc1nc(C)c(-c2csc(Nc3cccc(O)c3)n2)s1	0	0	0	0	-	-
Cc1c(C=O)c(C=O)c(C)n1Cc1ccccc1	0	15.9	31.5	0	0	0
C(#Cc1ccccc1)C[N+]1(CC#Cc2ccccc2)CCCCC1	0	0	0	0	-	-
SMILES	Neddyl block	MBD2 inh	UHRF1 binding	UBC13 inh	UHRF1 DNA bind	MBD2 DBD conf
O=C(N[C@H]1CC[C@@H](CCNS(=O)(=O)c2ccccc2Cl)O[C@@H]1CO)c1ccccc1	0	0	0	-	-	-
COc1ccc(C[C@](C)(N)C(=O)O)cc1OC	0	0	0	0	-	-
CCCc1nc2c3ccccc3ccn2c1Cc1ccc(OC)cc1C	0	15.6	26.0	-	0	0
Cc1nc(NCCc2ccccc2F)c(C#N)c(C)c1[N+](=O)[O-]	0	0	0	0	-	-
CC(Sc1nnnn1C)C(=O)Nc1nc(-c2ccc(F)c(F)c2)cs1 (centres undefined)	0	18.3	26.6	0	0	0
O=C(Nc1ccc([N+](=O)[O-])cc1)c1ccc(Cn2cc([N+](=O)[O-])cn2)cc1	0	0	0	0	-	-
COc1cccc(-c2oc3c(c2-c2ccc(Br)nc2)C(O)CCC3)c1 (centres undefined)	0	13.4	0	-	21.6	28.2
Cc1ccc(NC(=O)C(NC2CCCc3ccccc32)c2ccccc2)c([N+](=O)[O-])c1 (centres undefined)	0	0	0	0	-	-
CCOc1ccc(C(=O)NCC(=O)OCCCC(=O)c2ccc(F)cc2)cc1OCC	0	0	0	0	-	-
CCCc1ccc(S(=O)(=O)N2CCN(Cc3ccco3)CC2)cc1	0	0	0	0	-	-
Cc1csc2nc(O)c(C(=O)NCCCN3CCCC3=O)c(=O)n12	0	0	0	0	-	-
Cc1ccc(C(=O)N2CCN(C(=O)CN3CCOCC3)C2)cc1	0	13.9	0	0	0	0
Cc1cc(C(=O)Nn2cnnc2)cs1	0	0	0	0	-	-
CC(C)CC(NC(=O)C(NC(=O)C(Cc1ccc(OCc2ccccc2)cc1)NC(=O)OC(C)(C)C)C(C)C)C(N)=O (centres undefined)	0	0	0	0	-	-
COc1ccc(CC(=O)Nc2ccc(OC)c(NC(=O)c3ccco3)c2)cc1	0	15.0	0	0	0	0
Cc1ccccc1OCC(=O)Nc1nnc(C2CC2)s1	0	0	0	0	-	-
COc1ccc(C(=O)NCCN(C)C)c2nc3ccccc3cc12	0	36.3	0	-	0	69.5
Cc1cc2nc3c(=O)[nH]c(=S)[nH]c3nc2cc1NC(=O)C(F)(F)F	0	33.0	27.5	0	0	0
CC1(C)CCc2c([nH]c3ccccc3c2=O)O1	0	0	0	0	-	-
Oc1ccc(/C=N/NC(=S)Nc2cccnc2)c(O)c1O	0	30.3	63.5	-	0	0
O=S(=O)(c1cc(O)ccc1O)c1cccc2c(S(=O)(=O)c3cc(O)ccc3O)cccc12	0	20.3	32.9	0	36.9	16.9
Cn1c(=O)cc(N2CCOCC2)[nH]c1=O	0	0	0	0	-	-
CCCC(=O)Oc1ccc(N(C(=O)CCC)S(=O)(=O)c2cccc([N+](=O)[O-])c2)cc1	0	16.7	28.3	0	0	0
COC(=O)N1CC(=O)N(OC)C1c1ccc(Cl)cc1Cl (centres undefined)	0	15.3	25.2	0	0	0
Cc1ccc(Cc2c(-c3ccc(Br)cc3)nc3ccc(Br)cn23)cc1	0	0	0	-	-	-
COc1ccc(C2C3=C(CC(C)(C)CC3=O)Oc3ncn(CCO)c(=N)c32)cc1OC (centres undefined)	0	49.0	0	0	0	0
CC(C)C[C@H]1CN(CCCC[C@H]2CNC(=O)C(=O)N2CCc2ccc(O)cc2)C(=O)C(=O)N1Cc1ccccc1	0	13.2	24.9	-	0	0
CCCn1c(SCC(=O)N2CCN(C(=O)c3ccco3)CC2)nc2ccccc2c1=O	0	0	0	0	-	-
